Potency data for 14 compounds are collected here from PubChem BioAssay (NCATS).

Inconclusive results are not listed. A call without a number means that no potency is given here. Active and inactive are the calls of the source. Calls follow the shape of the dose curve; as a rule, active = well fitted cell-killing curve with a large enough effect; inconclusive = small, poorly fitted or top-dose-only effect; inactive = flat fitted curve, though single readings scatter.
Potency is read from the fitted curve at half-maximal effect.

The assay is described as follows: Cell Viability - LYMP2-019 (AID 973). Also: nearly all actives have a fitted effect of over 55% in size. The note with it: LYMP2-019 lymphoblastoid cell line viability; series mostly up to 92.2 µM. The text has this: NIH Chemical Genomics Center [NCGC]
NIH Molecular Libraries Screening Centers Network [MLSCN]
National Institutes of Environmental Health Sciences [NIEHS]
National Toxicology Program [NTP]
We have developed a 1536-well cell-based assay for quantitative high throughput screening (qHTS) against a number of cell lines to determine in vitro cytotoxicity of small molecules. This particular assay uses a human lymphoblastoid cell line (LYMP2-019) purchased from Coriell Institute for Medical Research.
NCGC Assay Protocol Summary:
The CellTiter-Glo luminescent cell viability assay (Promega) is a homogeneous method to measure the number of viable cells in culture. The end point readout of this assay is based on quantitation of intracellular ATP, an indicator of metabolic activity, using the luciferase reaction. Luciferase catalyzes the oxidation of beetle Luciferin to oxyluciferin and light in the presence of ATP. The luminescent signal is proportional to amount of ATP present.
Using the CellTiter-Glo luminescent cell viability assay, the amount of cellular ATP was measured in the lymphoblastoid cell line with complete culture medium following compound treatment for 24 hours. The assay was performed in opaque white Kalypsys 1536-well plates. In the screen, tetraoctylammonium bromide was used as positive control. Library compounds were measured for their ability to cause acute toxicity in the cell line, as reflected by a decrease in intracellular ATP levels, in a concentration-dependent manner. […] AC50 values were determined from concentration-response data modeled with the standard Hill equation.
qHTS protocol for CellTiter Glo lymphoblastoid cellular assay
[Step] [Parameter] [Value] [Description]
1. Reagent; 5 uL; 2500 lymphoblastoid cells/well
2. Time; 5 hr; 37 C incubation
4. Controls; 23 nL; Tetraoctylammonium bromide 6.4pM to 92 uM
5. Time; 24 hr; 37 C incubation
6. Reagent; 5 uL; CellTiter Glo reagent
7. Time; 30 min; Room Temperature
8. Detection; Luminescence; Viewlux plate reader
Keywords: cell viability, cytotoxicity, lymphoblastoid cell line, luminescence, NTPHTS, NTPHTS_NCGC, NIEHS, DSSTox, MLSMR, MLSCN, NIH Roadmap, qHTS, NCGC
Take `CC(O)CO` (centres undefined): the Potency entry was “inactive”.
As for `CCCCCCCC(=O)O`, the entry is “inactive”.
For `CC(C)=O`, the Potency result was “inactive”.
Next, `CC1=C2[C@@H]([C@H](C)CC[C@H]2/C=C(\C)C(=O)O)[C@H](O)C1`: “inactive”; `CCCCCCCC/C=C\CCCCCCCC(=O)O`: “inactive”.
As for `CCCCC/C=C\C/C=C\CCCCCCCC(=O)O`, the entry is “inactive”; as for `IC(I)I`, “inactive”.
Next, `CCOc1ccc2c(c1)C(C)=CC(C)(C)N2`: “inactive”; `O=C(O)CCC(=O)C(=O)O`: “inactive”; `O=CCCCC=O`: 25.1 µM (active).
In the case of `Nc1ccn([C@H]2CS[C@@H](CO)O2)c(=O)n1`, the Potency entry was “inactive”.
As for `Cc1ccccc1`, the entry is “inactive”.
Next, `O=S(=O)(O)O`: “inactive”.
As for `CCOC(C)=O`, the entry is “inactive”.
